We go through seven compounds from PubChem BioAssay (NCATS).

Test [1] is described as follows: Cell Viability - N2a (AID 540).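 Also: plate controls were DMSO alone for no effect and tamoxifen control for full effect; nearly all actives have a fitted effect of over 45% in size.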 The following applies: N2a mouse neuroblastoma cell viability; activity change, negative = cytotoxicity: at 92.2 µM (top of the series). Summed up: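 Mouse neuroblastoma N2a cells, 1500/well, exposed to compounds 40 h at 37 °C in complete medium. Viability measured as cellular ATP by CellTiter-Glo luminescence; AC50 from Hill fits of concentration-response.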

Test [2] can be described thus: Cell Viability - LYMP2-025 (AID 976).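 Also: plate controls were DMSO only for no effect and tetraoctylammonium bromide control for full effect.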 Summed up:
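Human lymphoblastoid LYMP2-025 cells, 2500/well, exposed 24 h at 37 C in complete medium in 1536-well qHTS. Viability as cellular ATP by CellTiter-Glo luminescence; AC50 from Hill fits of concentration-response data.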

A short description of test [3]: Cell Viability - LYMP2-018 (AID 985).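 Also: compound exposure lasted 24 hr at 37 °C; plate controls were DMSO only for no effect and tetraoctylammonium bromide at 92 µM for full effect; nearly all actives have a fitted effect of over 50% in size.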 Summed up: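 Human lymphoblastoid LYMP2-018 cells, 2500/well, settled 5 hr at 37 C then exposed to compound 24 hr at 37 C; intracellular ATP measured by CellTiter-Glo luminescence. AC50 from Hill-equation concentration-response fits.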
A short description of test [4]: Cell Viability - LYMP2-022 (AID 987).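 Also: 0% = DMSO alone and full effect = tetraoctylammonium bromide at 92 µM; nearly all actives have a fitted effect of over 55% in size.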 Summed up:
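LYMP2-022 lymphoblastoid cells (2500/well, complete medium) were treated with compounds for 24 hours at 37 C; intracellular ATP was then read by CellTiter-Glo luminescence after 30 min at room temperature. AC50 values were derived from Hill-equation fits.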

For test [5], the target named is Bile acid receptor (Homo sapiens) (UniProt Q96RI1). The experiment in a line: qHTS assay for small molecule agonists of farnesoid X receptor signaling (AID 588527; calls by dose curve;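 also: 0% = vehicle basal and 100% = reference agonist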). The following applies: HEK293T FXR-UAS-bla, beta-lactamase ratio, 16 h; stronger effect = higher value. Summed up: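 Quantitative HTS used FXR-UAS-bla HEK293T cells with 16 h compound incubation at 37 C. EC50 values came from concentration-response curves normalized to chenodeoxycholic acid.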

Test [6] in a line: qHTS assay for small molecule antagonists of peroxisome proliferator-activated receptor delta signaling (AID 588535; active = well fitted inhibition curve with a large enough effect in the signal ratio, with a control signal flat, not every such curve was filed as active; the % refers to the signal ratio;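 as to max response: cells co-treated with a PPAR-delta agonist as stimulator during compound exposure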). The following applies: HEK293T PPARd-UAS-bla, beta-lactamase FRET ratio, 18 h; 460 nm channel. The method in brief: (§1)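 HEK293T PPAR-delta-UAS-bla cells, 4000/well, 2% charcoal/dextran FBS; 5 h 37 C; cpd titration; 18 h 37 C; CCF4 2 h RT; FI 460/530 nm; Hill fit → IC50, efficacy.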

In test [7] the target is Peroxisome proliferator-activated receptor delta (Homo sapiens) (UniProt Q03181). The description is as above. Summed up:
as §1

Test [8] concerns the target Retinoic acid receptor RXR-alpha (Homo sapiens) (UniProt P19793). The experiment in a line: qHTS assay for small molecule antagonists of retinoid X receptor alpha signaling (AID 588546; active = well fitted inhibition curve with a large enough effect in the signal ratio, with a control signal flat, not every such curve was filed as active; the % refers to the signal ratio; also: % is scaled to controls: 0 for no effect and ±100 for the full control effect). The following applies: HEK293T RXRa-UAS-bla, beta-lactamase ratio, antagonist mode. The method in brief: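 Beta-lactamase reporter inhibition, read as CCF4 fluorescence ratio (ex 405, em 460/530 nm) after 2 h at RT. HEK293T UAS-bla cells, 2500/well, were stimulated with 9-cis-RA at 500 or 100 nM final alongside test compound for 18 h at 37 C.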

Test [9] concerns the target Thyroid hormone receptor beta (Homo sapiens) (UniProt P10828). As to the kind of experiment: qHTS assay for small molecule antagonists of thyroid hormone receptor beta signaling (AID 588547; active = well fitted inhibition curve with a large enough effect in the signal ratio, with a control signal flat, not every such curve was filed as active; the % refers to the signal ratio;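 also: cells stimulated with 0.4 nM T3 agonist during compound exposure; % is scaled to controls: 0 for no effect and ±100 for the full control effect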). Particulars: TR-UAS-bla HEK293, beta-lactamase ratio, antagonist mode, 18 h. Summed up: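 Inhibition of T3-driven (0.4nM final) beta-lactamase reporter activity was measured over 0.59 nM to 92 uM compound after 18 h at 37 C. The cells were GripTite HEK293 TR-UAS-bla in charcoal/dextran-stripped serum, with CCF4 ratio read-out and IC50 from Hill fits.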

Test [10] is described as follows: qHTS assay for small molecule agonists of the antioxidant response element (ARE) signaling pathway (AID 651741; active = well fitted activation curve with a large enough effect in the signal ratio; the % refers to the signal ratio; also: % of control where 0% means no effect). Summed up:
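Quantitative HTS in HepG2 cells stably expressing an ARE-beta-lactamase reporter; 16 h compound exposure at 37 C, followed by 2 h room-temperature incubation with LiveBLAzer B/G FRET substrate and fluorescence measurement.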

Test [11] deals with Nuclear receptor ROR-gamma (Homo sapiens) (UniProt P51449). As to the kind of experiment: qHTS assay for small molecule antagonists of the retinoid-related orphan receptor gamma (ROR-gamma) signaling pathway (AID 651802).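 Also: luciferase reporter luminescence driven by ROR response element; % is scaled to controls: 0 for no effect and ±100 for the full control effect; nearly all actives have a fitted effect of over 60% in size.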 Summed up:
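CHO cells with TET-inducible ROR-gamma and RORE-luciferase reporter, dosed then doxycycline-induced. After 16 h at 37C, One-Glo luminescence read; decreased signal indicates antagonism.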

Test [12] in a line: qHTS assay for small molecule agonists of the antioxidant response element (ARE) signaling pathway measured by Nrf2-dependant transcriptional activity (AID 720636; active = well fitted curve in the direction sought with a large enough effect in the repeat runs; an effect the other way counts as inactive or inconclusive;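 also: HepG2 cells with an ARE-driven luciferase reporter; % of control where 0% means no effect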). Summed up: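 Cells: ARE-luc HepG2 with Nrf2-responsive luciferase. Medium contained 1% dialyzed FBS. Compound exposure lasted 16 hr at 37 C and 5% CO2, followed by ONE-Glo luciferase detection.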
Test [13] is described as follows: Cell Viability - MRC5 (AID 434; calls by dose curve;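 also: potency is read from the fitted curve at half-maximal effect; potency reflects cytotoxicity seen as loss of intracellular ATP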). Particulars: MRC5 lung fibroblast viability, qHTS. Summed up: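 qHTS cytotoxicity in human lung fibroblast MRC5 cells; 40 hr treatment, 37 °C; cellular ATP by luciferase luminescence; DMSO = 0%, 100 uM tamoxifen = 100% inhibition; Hill-fit AC50.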
The nature of test [14]: Cell Viability - NIH 3T3 (AID 541).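 Also: plate controls were DMSO alone for no effect and tamoxifen positive control for full effect; nearly all actives have a fitted effect of over 25% in size.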 The following applies: NIH 3T3 cell viability, qHTS; activity change, negative = cytotoxicity: at 92.2 µM (top of the series). Summed up: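 Mouse NIH 3T3 fibroblasts, 1000 cells/well, rested 5 hr at 37 °C, then exposed to compound for 40 hr at 37 °C in complete medium. Viability read as intracellular ATP by CellTiter-Glo luminescence; AC50 from Hill-equation fits of concentration-response data.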

A short description of test [15]: Cell Viability - LYMP2-010 (AID 981). Also: % is scaled to controls: 0 for no effect and ±100 for the full control effect; nearly all actives have a fitted effect of over 55% in size. The method in brief: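 Human lymphoblastoid LYMP2-010 cells (2500/well) treated 24 h at 37 C in complete medium; viability read as intracellular ATP by CellTiter-Glo luminescence. AC50 from Hill fits of concentration-response data; tetraoctylammonium bromide positive control.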
Test [16] deals with Estrogen receptor (Homo sapiens) (UniProt P03372). As to the kind of experiment: qHTS assay for small molecule antagonists of estrogen receptor alpha signaling (AID 588513; active = well fitted curve in the direction sought with a large enough effect in the signal ratio, with a control signal flat, not every such curve was filed as active; the % refers to the signal ratio; also: % is scaled to controls: 0 for no effect and ±100 for the full control effect). The method in brief: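 ER-alpha-UAS-bla GripTite HEK 293 cells in medium with 2% charcoal/dextran-treated FBS were preincubated 4 h at 37 C, dosed with compound (1:2 titration), stimulated with 0.5nM 17-beta-estradiol for 18 h, then read by CCF4 beta-lactamase fluorescence.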

Test [17] has the same target. As to the kind of experiment: qHTS assay for small molecule agonists of estrogen receptor alpha signaling (AID 588514; calls by dose curve;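 also: 0% = vehicle only and 100% = reference agonist; nearly all actives have a fitted effect of over 70% in size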). The method in brief: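 ER-alpha-UAS-bla GripTite HEK293 cells, 5000/well in 2% charcoal/dextran-stripped FBS medium, treated with compound titrations 18 h at 37 C. CCF4 beta-lactamase read by fluorescence after 2 h RT; normalised to 20 nM 17-beta-estradiol (100%) and DMSO (0%), Hill fit for EC50 and efficacy.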

For test [18], the target named is Peroxisome proliferator-activated receptor delta (Homo sapiens) (UniProt Q03181). As to the kind of experiment: qHTS assay for small molecule agonists of peroxisome proliferator-activated receptor delta signaling (AID 588534; calls by dose curve;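 also: 0% = DMSO basal wells and 100% = positive control agonist at 10 µM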). Summed up: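 Cells carrying a PPAR-delta beta-lactamase reporter were treated with compounds for 18 h at 37 °C in agonist mode. CCF4 fluorescence was read after 2 h; EC50 and efficacy from Hill fits.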

Test [19] has as its target Peroxisome proliferator-activated receptor gamma (Homo sapiens) (UniProt P37231). The experiment in a line: qHTS assay for small molecule antagonists of peroxisome proliferator-activated receptor gamma signaling (AID 588537; active = well fitted inhibition curve with a large enough effect in the signal ratio, with a control signal flat, not every such curve was filed as active; the % refers to the signal ratio;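 also: reporter cells co-stimulated with 50 nM rosiglitazone agonist during compound treatment; % of control where 0% means no effect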). Summed up: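 Antagonist mode, beta-lactamase reporter in HEK293; charcoal/dextran FBS 1%; 3000 cells/well, 37 C 6-6.5 h; cpd titration + rosiglitazone 50 nM final, 16 h 37 C; CCF4, 2 h RT; 460/530 nm; Hill fit → IC50, efficacy.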

Test [20] can be described thus: qHTS assay for small molecule disruptors of the mitochondrial membrane potential - 1 hr assay (AID 651754; calls by dose curve; also: % is scaled to controls: 0 for no effect and ±100 for the full control effect; nearly all actives have a fitted effect of over 35% in size). The method in brief: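 HepG2 cells, attached overnight, were exposed to compound for 1 hr at 37C, then stained 30 min with a potentiometric dye. Ratio of red aggregate (590nm) to green monomer (535nm) fluorescence reports membrane potential; collapse shifts signal toward green.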

SMILES strings stand for the structures. Where “and” joins values, the source holds several entries; their conditions need not be identical. Equal values may be shown once. Inconclusive results are not listed. Calls of active or inactive are those of the source. Unless noted, calls follow the shape of the dose curve; as a rule, active = well fitted curve in the direction sought with a large enough effect; inconclusive = small, poorly fitted or top-dose-only effect, or another doubt; inactive = no such curve, though single readings can be large; an effect the other way counts as inactive or inconclusive. Where only a bound is given, the exact number is not on record here.

Sequence of Nuclear receptor ROR-gamma (Homo sapiens) (P51449 whole entry, looked up): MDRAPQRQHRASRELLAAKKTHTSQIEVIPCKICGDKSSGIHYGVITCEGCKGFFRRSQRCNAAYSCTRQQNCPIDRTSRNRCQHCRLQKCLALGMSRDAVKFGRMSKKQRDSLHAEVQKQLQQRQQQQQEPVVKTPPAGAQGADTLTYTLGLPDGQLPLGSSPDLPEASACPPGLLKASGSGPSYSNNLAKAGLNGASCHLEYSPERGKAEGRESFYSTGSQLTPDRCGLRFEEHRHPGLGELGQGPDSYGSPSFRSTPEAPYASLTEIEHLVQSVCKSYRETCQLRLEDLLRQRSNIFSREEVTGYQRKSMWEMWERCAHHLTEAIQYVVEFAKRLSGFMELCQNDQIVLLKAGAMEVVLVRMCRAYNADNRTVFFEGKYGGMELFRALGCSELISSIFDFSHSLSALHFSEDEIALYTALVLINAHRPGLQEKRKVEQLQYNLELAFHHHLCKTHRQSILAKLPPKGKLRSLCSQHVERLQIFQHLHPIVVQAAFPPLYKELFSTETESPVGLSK
Sequence of Bile acid receptor (Homo sapiens) (Q96RI1 whole entry, looked up): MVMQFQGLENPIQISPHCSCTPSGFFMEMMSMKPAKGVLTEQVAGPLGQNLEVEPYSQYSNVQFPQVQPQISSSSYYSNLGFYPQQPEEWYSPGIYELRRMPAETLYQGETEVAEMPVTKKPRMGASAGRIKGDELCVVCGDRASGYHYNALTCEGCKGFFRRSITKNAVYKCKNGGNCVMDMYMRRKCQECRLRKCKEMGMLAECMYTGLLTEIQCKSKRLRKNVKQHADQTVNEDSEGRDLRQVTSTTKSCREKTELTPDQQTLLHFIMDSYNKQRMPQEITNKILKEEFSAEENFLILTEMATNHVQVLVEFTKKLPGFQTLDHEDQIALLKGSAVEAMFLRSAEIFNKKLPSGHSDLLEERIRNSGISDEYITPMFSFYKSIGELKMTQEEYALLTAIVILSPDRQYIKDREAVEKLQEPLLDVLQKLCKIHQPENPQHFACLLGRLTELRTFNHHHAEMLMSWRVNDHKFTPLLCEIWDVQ
Sequence of Peroxisome proliferator-activated receptor gamma (Homo sapiens) (P37231 whole entry, looked up): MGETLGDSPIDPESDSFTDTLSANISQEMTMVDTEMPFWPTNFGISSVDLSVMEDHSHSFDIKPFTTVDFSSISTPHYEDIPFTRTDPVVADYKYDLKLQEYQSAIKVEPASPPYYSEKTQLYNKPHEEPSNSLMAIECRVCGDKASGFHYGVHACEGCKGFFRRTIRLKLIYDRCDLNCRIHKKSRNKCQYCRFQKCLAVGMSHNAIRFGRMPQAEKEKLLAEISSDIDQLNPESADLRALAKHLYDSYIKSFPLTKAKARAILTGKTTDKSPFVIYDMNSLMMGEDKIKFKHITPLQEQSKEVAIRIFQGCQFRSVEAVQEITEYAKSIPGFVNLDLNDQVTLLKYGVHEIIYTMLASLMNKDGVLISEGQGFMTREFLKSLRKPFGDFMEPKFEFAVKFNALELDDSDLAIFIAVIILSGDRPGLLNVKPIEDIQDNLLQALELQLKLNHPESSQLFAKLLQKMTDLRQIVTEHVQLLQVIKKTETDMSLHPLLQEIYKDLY
Sequence of Retinoic acid receptor RXR-alpha (Homo sapiens) (P19793 whole entry, looked up): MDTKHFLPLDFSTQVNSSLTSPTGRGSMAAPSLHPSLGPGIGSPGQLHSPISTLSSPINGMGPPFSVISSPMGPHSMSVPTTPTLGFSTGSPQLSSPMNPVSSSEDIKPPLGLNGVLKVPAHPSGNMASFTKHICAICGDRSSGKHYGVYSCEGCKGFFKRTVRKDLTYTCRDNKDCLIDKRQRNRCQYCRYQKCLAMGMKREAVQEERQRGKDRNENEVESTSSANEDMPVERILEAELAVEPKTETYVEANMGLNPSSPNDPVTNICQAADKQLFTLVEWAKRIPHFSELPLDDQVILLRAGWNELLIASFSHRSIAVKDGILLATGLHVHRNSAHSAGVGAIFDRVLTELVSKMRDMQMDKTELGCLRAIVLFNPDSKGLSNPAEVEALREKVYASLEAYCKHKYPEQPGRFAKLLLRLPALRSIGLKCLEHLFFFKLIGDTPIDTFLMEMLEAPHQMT
Sequence of Estrogen receptor (Homo sapiens) (P03372 whole entry, looked up): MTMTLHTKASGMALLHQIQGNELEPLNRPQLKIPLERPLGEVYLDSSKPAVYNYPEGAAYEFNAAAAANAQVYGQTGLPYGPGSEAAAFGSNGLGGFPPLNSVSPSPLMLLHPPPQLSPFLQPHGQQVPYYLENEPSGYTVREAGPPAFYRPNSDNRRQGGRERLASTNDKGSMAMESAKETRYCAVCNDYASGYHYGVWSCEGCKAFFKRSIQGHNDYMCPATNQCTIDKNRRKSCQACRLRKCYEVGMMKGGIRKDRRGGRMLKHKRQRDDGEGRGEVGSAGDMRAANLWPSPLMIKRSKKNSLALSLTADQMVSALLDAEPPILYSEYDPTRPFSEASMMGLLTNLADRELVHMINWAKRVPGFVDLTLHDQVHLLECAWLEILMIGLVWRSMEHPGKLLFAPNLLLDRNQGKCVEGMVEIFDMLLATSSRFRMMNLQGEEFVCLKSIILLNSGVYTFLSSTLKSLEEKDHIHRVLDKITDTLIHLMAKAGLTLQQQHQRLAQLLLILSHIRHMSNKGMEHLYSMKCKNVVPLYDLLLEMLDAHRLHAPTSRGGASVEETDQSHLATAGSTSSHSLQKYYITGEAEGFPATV
Sequence of Thyroid hormone receptor beta (Homo sapiens) (P10828 whole entry, looked up): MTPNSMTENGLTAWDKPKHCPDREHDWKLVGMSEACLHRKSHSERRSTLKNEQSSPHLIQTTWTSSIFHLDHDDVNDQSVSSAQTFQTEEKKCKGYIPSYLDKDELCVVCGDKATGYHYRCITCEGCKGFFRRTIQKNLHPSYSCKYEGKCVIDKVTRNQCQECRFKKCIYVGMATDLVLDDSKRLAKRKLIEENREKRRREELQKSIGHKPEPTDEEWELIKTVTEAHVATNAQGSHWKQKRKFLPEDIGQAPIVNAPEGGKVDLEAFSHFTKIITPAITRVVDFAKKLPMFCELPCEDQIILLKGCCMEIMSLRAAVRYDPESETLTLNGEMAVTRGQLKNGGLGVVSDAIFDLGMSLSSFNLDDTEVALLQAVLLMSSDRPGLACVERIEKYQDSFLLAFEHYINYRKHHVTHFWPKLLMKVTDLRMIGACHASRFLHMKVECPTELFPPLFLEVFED
Sequence of Peroxisome proliferator-activated receptor delta (Homo sapiens) (Q03181 whole entry, looked up): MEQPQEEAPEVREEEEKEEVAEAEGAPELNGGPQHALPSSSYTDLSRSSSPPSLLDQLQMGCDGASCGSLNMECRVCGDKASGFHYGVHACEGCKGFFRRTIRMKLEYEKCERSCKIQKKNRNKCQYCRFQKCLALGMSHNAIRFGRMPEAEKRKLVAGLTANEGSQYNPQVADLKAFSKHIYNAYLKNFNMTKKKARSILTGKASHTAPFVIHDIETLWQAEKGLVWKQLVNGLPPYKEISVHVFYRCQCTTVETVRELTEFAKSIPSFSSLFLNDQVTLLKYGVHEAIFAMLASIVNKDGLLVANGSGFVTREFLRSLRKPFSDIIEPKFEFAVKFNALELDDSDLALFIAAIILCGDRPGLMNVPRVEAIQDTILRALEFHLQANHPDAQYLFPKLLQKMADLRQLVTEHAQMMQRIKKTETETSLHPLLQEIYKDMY

As for `O=C(O)c1cc(Cl)ccc1Cl`, the Potency result in [1], in test [2], in [3], in test [4], in [10] and in test [11] was “inactive” in each case. Moreover, in test [12], the Potency entry is “inactive”. Further, the activation in test [5] was -1.21% (inactive). For the same compound, the values for the max response in test [6] and in test [8] were 35.4% and -2.77% (inactive), respectively. In addition, in test [7], the result was inactive. Also, in test [9], the activity change % (negative = inhibition) was 12.5% (inactive).
In the case of `Cc1ccc([N+](=O)[O-])cc1`, the Potency in test [13] was > 92 µM (inactive). Also, the Potency entry in test [1], in test [14], in test [15], in test [3], in test [4] and in test [16] was “inactive” throughout. The Potency entry in test [17], in [19], in [20], in [11] and in [12] was “inactive” each time. The outcome in [18] and in test [7] was inactive. Moreover, the values for the max response in test [6] and in test [8] were 22.5% and 4.07% (inactive), respectively. The activity change % (negative = inhibition) in test [9] is 0.221% (inactive).
For `Cc1cc(-c2cc(C)c(N)c(C)c2)cc(C)c1N`, the Potency in [13] is > 92 µM (inactive). The Potency result in test [1], in [14], in [2], in test [15], in [3] and in [4] was “inactive” in each case. In addition, the Potency entry in [16], in test [17], in [11] and in [12] was “inactive” each time. Further, the outcome in test [18] and in test [7] was inactive. The values for the max response in test [6] and in test [8] were 7.84% and -4.04% (inactive), respectively. In [9], the activity change % (negative = inhibition) was 5.74% (inactive).
In the case of `Nc1ccc(Cc2ccc(N)cc2)cc1`, the Potency entry in [1], in test [14], in test [2], in test [15], in test [3] and in test [19] was “inactive” throughout. For the same compound, the Potency entry in test [20], in [11] and in [12] was “inactive” throughout. Also, the activation in test [5] is -2.78% (inactive) and 3.63% (inactive). Further, the outcome in test [18] and in [7] was inactive. The max response in [6] is 34.2% and -15.9%; in [8], -0.525% (inactive) and -18.2% (inactive). In addition, the activity change % (negative = inhibition) in test [9] is 11% (inactive) and -9.43% (inactive).
For `CCN(N=O)C(N)=O`, the Potency entry in [14], in test [2], in [15], in test [16], in test [17] and in [19] was “inactive” in each case. Further, the Potency entry in [20] and in test [12] was “inactive” throughout. Moreover, the activation in [5] was -1.35% (inactive). Besides, the result in test [18] and in [7] was inactive. For the same compound, the max response in [6] is -10.7%. In addition, in test [9], the activity change % (negative = inhibition) was 18.5% (inactive).
Turning to `COC(C)(C)C`, the Potency in test [13] was > 92 µM (inactive). Besides, the Potency result in [1], in test [2], in [15], in test [3], in test [4] and in [10] was “inactive” in each case. For the same compound, the Potency result in test [20], in [11] and in test [12] was “inactive” throughout. The result in test [18] and in [7] was inactive. In addition, the values for the max response in test [6] and in [8] were -16.9% and 6.43% (inactive), respectively. The activity change % (negative = inhibition) in [9] was -17.3% (inactive).
In the case of `Cc1cc(Cl)ccc1O`, the Potency in test [13] was > 92 µM (inactive). Besides, the Potency entry in test [1], in test [14], in [2], in test [15], in test [3] and in test [4] was “inactive” throughout. The Potency result in [19] was “inactive”. The activation in [5] was -2.04% (inactive). Besides, the compound was called inactive in test [18]. In addition, the activity change % (negative = inhibition) in [9] is -9.26% (inactive).
